Screens as filed in PubChem BioAssay.
CHX counter – Cycloheximide Counterscreen for Small Molecule Inhibitors of Shiga Toxin. max response, %. AID 2314, 2010. 300,000 tested, 12% active. cell reporter, cycloheximide protein synthesis inhibition counterscreen; in the data active = max response mostly above about 13%, no sharp cut-off; inactive = mostly below about 14%; also: read at 38.3 µM for the half of the compounds with a filed dose
HCMV inh – qHTS Assay for inhibitors of the human cytomegalovirus (HCMV); HFF cells, HCMV-luciferase reporter, 72 h; active compounds read low; activity change, negative = inhibition, % at 57.5 µM; 410,000 tested, 4.5% active; AID 1259415, 2018; in the data active = activity change below about -60%; inconclusive = no clear call, values can overlap the other calls; inactive = above about -39%
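Compounds were evaluated in HFFs infected with an HCMV luciferase reporter virus (MOI 1 PFU/cell). Luciferase in lysates collected 72 h post infection served as the replication measure.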
Pf growth 96h – Primary qHTS for delayed death inhibitors of the malarial parasite plastid, 96 hour incubation; P. falciparum luciferase reporter growth, 96 h; Potency, µM (top dose mostly 28.7 µM), usual class: inhibitors; 320,000 tested, 6.9% active
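96 h incubation, 37 C, 5% CO2, of luciferase-reporter P. falciparum-infected RBCs (2% hematocrit, 0.05% parasitemia final) with test compounds; endpoint luminescence.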
Shiga inhibitor – A qHTS for Small Molecule Inhibitors of Shiga Toxin; Vero cells, Shiga toxin protein synthesis inhibition reporter; inhibition, % at 38.7 µM; 290,000 tested, 9.2% active; AID 2315, 2010; in the data active = inhibition mostly above about 28%, no sharp cut-off; inactive = mostly below about 43%
HCV inh – qHTS Assay for Inhibitors of Hepatitis C Virus (HCV). Huh7.5.1 HCVcc-Cre infection, luciferase reporter, 44 h. Potency, µM (series often up to 41.8 µM), actives largely listed as inhibitors. 340,000 tested, 3.4% active
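A cell-based infection assay in which seeded cells (1,000 per well) receive test compound after 4 h, are inoculated with HCVcc-Cre at approximately 0.5 moi, and are incubated 44 h before luminescence detection.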
Pf growth 48h – Primary qHTS for delayed death inhibitors of the malarial parasite plastid, 48 hour incubation; AID 504832, 2011; Potency, µM (top dose mostly 28.7 µM), hits mostly inhibitors; P. falciparum luciferase growth in erythrocytes, 48 h; 310,000 tested, 5.9% active
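Luciferase-expressing P. falciparum in infected erythrocytes (2% hematocrit, 0.1% parasitemia final) in RPMI 1640/0.5% Albumax were exposed to compound for 48 hours at 37 C, 5% CO2; growth read as luminescence.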
Numbers stand for hits; [ ] = dose if it differs, or a comment. An excerpt weighted towards active compounds, which were near 21% of everything screened. Unless noted, calls follow the shape of the dose curve; as a rule, active = well fitted inhibition curve with a large enough effect; inconclusive = small, poorly fitted or top-dose-only effect, or another doubt; inactive = no such curve, though single readings can be large or run the other way.

How did COc1ccccc1CNC(=O)N1CCN(c2ccccc2Cl)CC1 do in these assays?
CHX counter: inactive; HCMV inh: inactive; Pf growth 96h: inconclusive; Shiga inhibitor: inactive; HCV inh: inactive; Pf growth 48h: inconclusive

What do the screens show for `COc1cc([N+](=O)[O-])ccc1NC(=O)NCc1cccnc1`?
CHX counter: inactive; HCMV inh: inactive; Pf growth 96h: inactive; Shiga inhibitor: inactive; HCV inh: inactive; Pf growth 48h: inactive

What do the screens show for `COCCN(CC(=O)Nc1ccccc1C(F)(F)F)C(=O)/C=C/c1cc(Cl)c2c(c1)OCO2`?
HCMV inh: inactive; Pf growth 96h: inconclusive; HCV inh: inconclusive; Pf growth 48h: inconclusive

Results for c1ccc(Cc2nc3ccccc3[nH]2)cc1 ?
CHX counter: inactive; HCMV inh: inactive; Pf growth 96h: inconclusive; Shiga inhibitor: inactive; HCV inh: inactive; Pf growth 48h: inactive

What do the screens show for `CCOC(=O)N1CCN(C(=O)CCSc2ccccc2)CC1`?
CHX counter: 53.8; HCMV inh: inactive; Pf growth 96h: inactive; Shiga inhibitor: 85.4; HCV inh: inactive; Pf growth 48h: inactive

How did O=C(CNC(=O)c1cccs1)c1ccc(Br)cc1 do in these assays?
CHX counter: 39.0; HCMV inh: inactive; Pf growth 96h: inactive; Shiga inhibitor: 108.8; HCV inh: inactive; Pf growth 48h: inactive

How did O=C(O/N=C1/CCCc2occc21)c1ccc(Cl)cc1Cl do in these assays?
CHX counter: 54; HCMV inh: inactive; Pf growth 96h: inactive; Shiga inhibitor: 86; HCV inh: inactive; Pf growth 48h: inconclusive

How did O=C(COC(=O)CCN1C(=O)/C(=C\C=C\c2ccccc2)SC1=S)Nc1cc(F)ccc1F do in these assays?
CHX counter: inactive; HCMV inh: -62; Pf growth 96h: inactive; Shiga inhibitor: inactive; HCV inh: inactive; Pf growth 48h: inactive

How did O=C(/C=C/c1cn(CC(O)CN2CCCCCC2)c2ccccc12)c1cccs1 (centres undefined) do in these assays?
CHX counter: inactive; HCMV inh: inactive; Pf growth 96h: inactive; Shiga inhibitor: inactive; HCV inh: inconclusive; Pf growth 48h: 12µM

How did CCN(CC(=O)N1CCC(C(N)=O)CC1)S(=O)(=O)c1ccc(Cl)cc1 do in these assays?
CHX counter: inactive; HCMV inh: inactive; Pf growth 96h: inconclusive; Shiga inhibitor: inactive; HCV inh: inactive; Pf growth 48h: inactive

Results for O=C(Nc1nnc(C2=COCCO2)o1)c1cccc(F)c1 ?
CHX counter: 11; HCMV inh: inactive; Pf growth 96h: 15µM; Shiga inhibitor: inactive; HCV inh: inactive; Pf growth 48h: inconclusive

How did C/C(=N/NC(=O)c1cc2ccccc2cc1O)c1ccco1 do in these assays?
CHX counter: inactive; HCMV inh: -73; Pf growth 96h: inactive; Shiga inhibitor: inactive; HCV inh: inactive; Pf growth 48h: inconclusive

How did O=C(N/N=C/c1ccccc1)c1ccco1 do in these assays?
CHX counter: 36; HCMV inh: inactive; Pf growth 96h: inactive; Shiga inhibitor: 100; HCV inh: inactive; Pf growth 48h: inactive

How did c1ccn2cc(CSC3=NCCS3)nc2c1 do in these assays?
CHX counter: 29; HCMV inh: inactive; Pf growth 96h: inactive; Shiga inhibitor: 121; HCV inh: inactive

How did Nc1nonc1C(=O)OCC(=O)c1ccc(Cl)cc1 do in these assays?
CHX counter: inactive; HCMV inh: inactive; Pf growth 96h: inactive; Shiga inhibitor: inactive; HCV inh: inactive; Pf growth 48h: inactive

What do the screens show for `O=C(N/N=C\c1ccncc1)c1ccc(Cl)s1`?
CHX counter: inactive; HCMV inh: inactive; Pf growth 96h: 13µM; Shiga inhibitor: inactive; HCV inh: inactive; Pf growth 48h: inactive

How did CCOc1ccc(OCc2cccc(C(=O)N3CCCC3)c2)cc1 do in these assays?
CHX counter: 87.4; HCMV inh: inactive; Shiga inhibitor: 138.7; HCV inh: inactive; Pf growth 48h: inactive

Results for CN(CCC1CCOCC1)C(=O)C1CCC(=O)N(CCc2cccc(F)c2)C1 (centres undefined) ?
CHX counter: inactive; HCMV inh: inactive; Pf growth 96h: 14.7µM; Shiga inhibitor: inactive; HCV inh: inactive; Pf growth 48h: inactive
